High-throughput results as filed in PubChem.
The entries come from a sample that favours hits as a whole.
Epigenetic derep: regulators of epigenetic silencing causing reporter derepression in mouse cells; murine LDR cells, GFP reporter derepression, 30 h; Potency, µM (doses to about 53.9 µM), for inactives: at the highest dose GFP activation, hits mostly activators; 0.2% of 280,000 active; also: potency is read from the fitted curve at half-maximal effect; % of control where 0% means no effect; nearly all actives have a fitted effect of over 60% in size
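Murine LDR cells bearing a silenced CMV-driven GFP reporter were exposed to compound for 30 h at 37 C. After PBS washes, GFP-positive cells (20-120 um objects) counted by laser-scanning microplate cytometry.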
HTT ATP protect: protects HTT-Q103 PC12 cells, measured by ATP; PC12 HTT-Q103 induced, cytoprotection, ATP luminescence, 40 h; 0.14% of 230,000 active; Potency, µM (highest dose often 56.4 µM), without a hit: cytoprotection (ATP increase), actives largely listed as activators; also: potency is read from the fitted curve at half-maximal effect; % of control where 0% means no effect; nearly all actives have a fitted effect of over 45% in size
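Compounds were screened for protection of PC12 cells against cell death after tebufenozide induction (100 nM final) of mutant Huntingtin exon 1 (Q103) fused to GFP.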
HTT aggregate: inhibitors of mutant huntingtin aggregate formation in PC12 cells; PC12 HttQ103-GFP aggregates, Acumen cytometry, 40 h; Potency, µM (doses to about 46.1 µM), for inactives: top-dose activity change, negative = inhibition, hits mostly inhibitors; 1.1% of 220,000 active; AID 1688; also: potency is read from the fitted curve at half-maximal effect; % is scaled to controls: 0 for no effect and ±100 for the full control effect; nearly all actives have a fitted effect of over 60% in size
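PC12 cells with ecdysone-inducible HTT exon1 Q103-GFP, induced by 100 nM tebufenozide, given compounds in a concentration series. GFP aggregates (1–25 um, 6 SD above background) counted in lysates by laser-scanning cytometry, 488 nm excitation.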
PINK1 expr mod: modulators of PINK1 expression; PINK1 immunofluorescence, high-content cytometry, 24 h; Potency, µM (titrated, usually from 76.6 µM), for the others: top-dose activation (PINK1 increase), hits mostly activators; 0.2% of 410,000 active; AID 624263; active = well fitted activation curve with a large enough effect; inconclusive = small, poorly fitted or top-dose-only effect; cell line not stated here; also: potency is read from the fitted curve at half-maximal effect; % of control where 0% means no effect; nearly all actives have a fitted effect of over 65% in size
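Stable cell line, 250 cells/well, 12 h attachment; compounds pinned at 5 concentrations, 24 h; CCCP control. Fixed with nuclear dye, primary antibodies 12 h at 10 degrees C, secondary plus cell stain; laser-scanning cytometer read.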
HCC4017 viab: epigenetic modulators: cytotoxicity in HCC4017 lung cancer cells; HCC4017 NSCLC viability, CellTiter-Glo ATP luminescence, 72 h; 30% of 45 active; shares compounds with Epigenetic derep; Potency, µM (titrated, usually from 46.1 µM), without a hit: at the highest dose activity change, negative = cytotoxicity, actives largely listed as cytotoxic
H358 viab: reduces H358 lung cancer cell viability among epigenetic modulators | Potency, µM (series often up to 46.1 µM), without a hit: at the top dose activity change, negative = viability loss, hits mostly cytotoxic | H358 NSCLC viability, ATP luminescence, 72 h | 30% of 45 active | shares compounds with Epigenetic derep | AID 493074
The depositor's hits bear a star; ? = inconclusive; / = no result given; [ ] = another dose, or the depositor's remark. Unless noted, calls follow the shape of the dose curve; as a rule, active = well fitted curve in the direction sought with a large enough effect; inconclusive = small, poorly fitted or top-dose-only effect, or another doubt; inactive = no such curve, though single readings can be large; an effect the other way counts as inactive or inconclusive.

SMILES	Epigenetic derep	HTT ATP protect	HTT aggregate	PINK1 expr mod	others
CN1CSC(=S)N(C)C1	8.9µM*	-10%	4%	-3%	HCC4017 viab=?;H358 viab=?
O=C(O)c1ccc(-[n+]2c(-c3ccccc3)cc(-c3ccccc3)cc2-c2ccccc2)cc1	/	/	/	0%
CCN(CC(=O)Nc1ccc(NC(C)=O)cc1)C(=O)CSC(c1ccccc1)c1ccccc1	/	/	/	2%
O=C1NCCN2CCCC12 (stereo not given)	-3%	-4%	3%	2%
CCc1cccc(NC(=O)Cn2c(=O)oc3cc(S(=O)(=O)N4CCOCC4)ccc32)c1	-1%	-107%	2.2µM*	-1%
Cc1ccc(N)c(C(=O)c2ccc(Br)cc2)c1	11%	-25%	7.1µM*	3%
C=CCn1c(O)c(C(CC)=NCc2ccc3c(c2)OCO3)c(=O)[nH]c1=O	0%	-5%[10 µM]	6%[9.22 µM]	3%
COc1ccc(C2CC(c3c(O)n(CCc4ccccc4)c(=O)[nH]c3=O)=NN2)cc1OC (stereo not given)	4%	6%[10 µM]	-3%[9.22 µM]	-3%
CCn1nc(-c2ccccc2)nc2c(=O)n(C)c(=O)nc1-2	?	-42%[10 µM]	8.9µM*	-2%
